PubChem BioAssay AID1159580 (chemical genetic matrix, 2015)
Values joined by “and” are separate entries in the source; they are usually repeats but may differ in a detail not shown here. Equal values may be shown once. Out of some 5,500 compounds screened, about 2,000 (36%) were called active. Roughly 18% stayed inconclusive and do not appear here. Rule as the data show it: active = normalized growth mostly below about 0.91 (no sharp cut-off); inconclusive = no clear call, values can overlap the other calls; inactive = mostly above about 0.92. Some of the results follow.

Assay: chemical genetic growth profiling, strain panel (AID 1159580);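 also: tested at 20 µM; growth read once vehicle control cultures reached saturation at 30 °C; 1 = growth at the plate median or of vehicle wells; lower values mean less growth of the strain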
Conditions: S. cerevisiae deletion strains, growth OD

Measured: normalized growth

NCCCS(=O)(=O)O
inactive: locus YAL013W, strain DEP1, hits give low values 0.978 and 1.01 | locus YAL021C, strain ccr4, hits give low values 1 | locus YAL026C, strain drs2, hits give low values 1.04 | locus YAL030W, strain snc1, hits give low values 1.02 | locus YAL040C, strain CLN3, hits give low values 1.01 | locus YBL061C, strain skt5, hits give low values 1.02 | locus YBR009C, strain hhf1, hits give low values 1.02 | locus YBR021W, strain FUR4, hits give low values 1 | locus YBR023C, strain chs3, hits give low values 1.03 | locus YBR171W, strain sec66, hits give low values 1.02 | locus YBR229C, strain ROT2, hits give low values 0.955 | locus YBR231C, strain swc5, hits give low values 1.01 | locus YBR279W, strain paf1, hits give low values 1.01 | locus YCL011C, strain gbp2, hits give low values 1.02 | locus YCL016C, strain dcc1, hits give low values 1.01 | locus YCL029C, strain bik1, hits give low values 0.991 | locus YCL061C, strain MRC1, hits give low values 1.02 | locus YCL069W, strain vba3, hits give low values 1.02 | locus YCR088W, strain abp1, hits give low values 1.02 | locus YDL005C, strain med2, hits give low values 1.05 | locus YDL035C, strain GPR1, hits give low values 0.988 | locus YDL040C, strain nat1, hits give low values 1.01 | locus YDL074C, strain BRE1, hits give low values 1.03 | locus YDL101C, strain DUN1, hits give low values 0.982 | locus YDL134C, strain PPH21, hits give low values 0.985 | locus YDL185W, strain tfp1, hits give low values 0.982 | locus YDL192W, strain arf1, hits give low values 0.984 | locus YDR001C, strain nth1, hits give low values 1.02 | locus YDR069C, strain doa4, hits give low values 1.01 | locus YDR101C, strain arx1, hits give low values 0.999 | locus YDR137W, strain rgp1, hits give low values 1.03 | locus YDR150W, strain NUM1, hits give low values 0.964 and 1.02 | locus YDR159W, strain sac3, hits give low values 1.01 | locus YDR162C, strain NBP2, hits give low values 0.982 | locus YDR195W, strain ref2 1.02 | locus YDR297W, strain sur2, hits give low values 1.02 | locus YDR318W, strain mcm21, hits give low values 1 | locus YDR334W, strain swr1, hits give low values 1.03 | locus YDR335W, strain msn5, hits give low values 1.02 | locus YDR388W, hits give low values 0.997 | locus YDR392W, strain spt3, hits give low values 0.936 | locus YDR502C, strain sam2, hits give low values 0.982 | locus YEL003W, strain gim4, hits give low values 1.02 | locus YEL037C, strain rad23, hits give low values 1.02 | locus YEL061C, strain CIN8 (second series), hits give low values 1.03 | locus YEL061C, strain CIN8, hits give low values 0.981 | locus YER002W, strain NOP16, hits give low values 1.01 | locus YER015W, strain faa2, hits give low values 0.994 | locus YER016W, strain bim1, hits give low values 1.03 | locus YER110C, hits give low values 0.961 | locus YER111C, strain swi4, hits give low values 1.03 | locus YER155C, strain BEM2 (second series), hits give low values 1.02 | locus YER155C, strain BEM2, hits give low values 0.988 | locus YER167W, strain BCK2, hits give low values 1 | locus YFR010W, strain ubp6, hits give low values 1.04 | locus YGL078C, strain dbp3, hits give low values 0.977 | locus YGL086W, strain mad1, hits give low values 0.98 | locus YGL167C, strain pmr1, hits give low values 1.02 | locus YGL173C, strain kem1, hits give low values 1.03 | locus YGL227W, strain vid30, hits give low values 1.03 | locus YGL240W, strain doc1, hits give low values 1 | locus YGL248W, strain PDE1, hits give low values 0.985 | locus YGL253W, strain hxk2, hits give low values 1.04 | locus YGR078C, strain PAC10, hits give low values 1 | locus YGR135W, strain pre9, hits give low values 0.977 | locus YGR229C, strain SMI1, hits give low values 1 | locus YGR252W, strain gcn5, hits give low values 0.908 | locus YHR013C, strain ard1, hits give low values 1.02 | locus YHR027C, strain rpn1, hits give low values 1.03 | locus YHR030C, strain SLT2, hits give low values 0.984 and 1.01 | locus YHR079C, strain IRE1 (second series), hits give low values 0.989 | locus YHR079C, strain IRE1, hits give low values 0.996 | locus YHR094C, strain hxt1, hits give low values 0.999 | locus YHR129C, strain ARP1, hits give low values 0.989 | locus YHR142W, strain chs7, hits give low values 1.06 | locus YHR200W, strain rpn10, hits give low values 0.993 | locus YIL066C, strain RNR3, hits give low values 0.975 | locus YIL073C, strain SPO22, hits give low values 0.985 | locus YIL125W, strain kgd1, hits give low values 0.981 | locus YIR030C, strain dcg1, hits give low values 0.985 | locus YJL092W, strain hpr5, hits give low values 1.03 | locus YJL095W, strain BCK1 (second series), hits give low values 1.02 | locus YJL095W, strain BCK1, hits give low values 1.03 and 1.01 | locus YJL115W, strain asf1, hits give low values 1.03 | locus YJL129C, strain trk1, hits give low values 1.05 | locus YJL134W, strain LCB3, hits give low values 0.985 | locus YJL154C, strain vps35, hits give low values 1.02 | locus YJL164C, strain tpk1, hits give low values 1.01 | locus YJL166W, strain qcr8, hits give low values 1.02 | locus YJL168C, strain set2, hits give low values 0.996 | locus YJL187C, strain SWE1 (second series), hits give low values 0.983 | locus YJR043C, strain POL32, hits give low values 1.02 | locus YJR066W, strain TOR1, hits give low values 0.984 | locus YJR075W, strain HOC1, hits give low values 0.995
